# According to the supplement of paper PMC10127200:
# Where a name gives a salt, the structure may show the parent alone.
# Assays:
# Test in all cases: Euclidean distance of Cell Painting phenotypic profile (signed KS, 77 features) to DMSO centroid (dimensionless distance); 5 or 10 uM (library dependent); higher = stronger phenotypic change vs DMSO (phenoactivity)
# Conditions in all cases: 48 h
# 786-O = test system: 786-O
# Outline: (§1)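 Phenoactivity is computed as Euclidean distance to the median vehicle profile. The profiles, drawn from 77 Harmony features scored as signed Kolmogorov-Smirnov statistics versus same-plate vehicle wells, were corrected for plate position, correlation-weighted and replicate-averaged at the top dose. Stained cells were imaged confocally at 20X (9 fields/well) after 48 h with library compounds at 10 or 5 uM, 0.1% DMSO final, in five cancer lines and a healthy fibroblast line.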
# A549 = test system: A549
# Outline: as §1
# DU145 = test system: DU145
# Outline: as §1
# FB = test system: FB
# Outline: as §1
# HEPG2 = test system: HEPG2
# Outline: as §1
# OVCAR4 = test system: OVCAR4
# Outline: as §1
Structure (SMILES),Euclidean distance (786-O),Euclidean distance (A549),Euclidean distance (DU145),Euclidean distance (FB),Euclidean distance (HEPG2),Euclidean distance (OVCAR4)
Cc1cccc(-c2[nH]ncc2-c2ccc3ncccc3n2)n1,0.773,0.733,0.91,1.15,0.71,0.807
COc1ccc(CCN(C)CCCC(C#N)(c2ccc(OC)c(OC)c2)C(C)C)cc1OC (configuration not stated) [Verapamil HCl],0.99,0.567,0.723,1.41,0.719,–
Cc1c(C(=O)NN2CCCCC2)nn(-c2ccc(Cl)cc2Cl)c1-c1ccc(Cl)cc1 [Rimonabant],1.92,1.17,1.04,0.895,0.664,1.22
O=C1c2c(O)cccc2C([C@@H]2O[C@H](CO)[C@@H](O)[C@H](O)[C@H]2O)c2cc(CO)cc(O)c21 (some centres not stated) [Aloin],1.2,0.555,0.756,0.842,0.479,0.881
CCCCOc1ccc(CC(=O)NO)cc1 [Bufexamac],1.36,1.11,0.87,1.25,0.883,1.39
C=C[C@H]1CN2CC[C@H]1C[C@@H]2[C@@H](O)c1ccnc2ccc(OC)cc12 [Quinidine sulfate],0.69,0.88,1.08,0.954,0.831,–
Cc1cc(-c2ccccc2)nnc1NCCN1CCOCC1 [Minaprine dihydrochloride],0.893,1.02,0.918,1.32,0.555,1.06
Cc1cc2c(cc1S(N)(=O)=O)S(=O)(=O)CCC2 [Meticrane],0.951,0.864,2.26,0.946,1.17,0.99
COC(=O)C1=C(C)NC(C)=C(C(=O)OC)C1c1ccccc1[N+](=O)[O-] [Nifedipine],1.37,0.783,0.776,1.11,1.58,–
CCC/N=C1\S/C(=C\c2ccc(OC[C@H](O)CO)c(Cl)c2)C(=O)N1c1ccccc1C [Ponesimod],1.96,1.39,0.669,1,1.32,1.26
Cc1ccc([N+](=O)[O-])cc1S(=O)(=O)N(C)/N=C/c1cnc2ccc(Br)cn12,3.41,4.67,2.87,2.69,2.06,4.4
CC(C(=O)O)c1ccc(CC2CCCC2=O)cc1 (configuration not stated) [Loxoprofen],1.12,0.954,0.808,1.12,0.384,0.794
CCCCCCCCCCCC1=C(O)C(=O)C=C(O)C1=O [Embelin],1.85,1.18,1.4,1.6,1.16,1.88
CC1=C(C(=O)OC2CCCCC2)C(c2ccc([N+](=O)[O-])cc2)C2=C(CC(C)(C)CC2=O)N1 (configuration not stated),2.98,3.4,1.52,2.71,2.03,2.99
C=CC(=O)Nc1cccc(Oc2nc(Nc3ccc(N4CCN(C)CC4)cc3)ncc2Cl)c1,2.42,2.73,2.46,4.15,2.28,3.17
CN(C)CCC=C1c2ccccc2COc2ccccc21 [Doxepin HCl],1.22,1.14,1.36,1.45,0.967,2.09
CC(=O)Nc1ccc(OC(=O)c2ccccc2OC(C)=O)cc1 [Benorylate],1.08,1.08,1.31,1.41,0.561,1.13
COC(=O)N[C@@H](C)CNc1nccc(-c2cn(C(C)C)nc2-c2cc(Cl)cc(NS(C)(=O)=O)c2F)n1,2.13,1.78,1.47,2.67,3.02,1.86
Cn1c(=O)n(-c2ccc(C(C)(C)C#N)cc2)c2c3cc(-c4cnc5ccccc5c4)ccc3ncc21 [BEZ235 (NVP-BEZ235. Dactolisib)],3.77,3.79,1.66,2.82,0.961,4.78
NS(=O)(=O)Cc1noc2ccccc12 [Zonisamide],1.61,0.951,0.986,0.762,0.835,1.9
O=C(/C=C/c1ccccc1)NC(NC(=S)Nc1cccc2cccnc12)C(Cl)(Cl)Cl (configuration not stated) [Salubrinal],0.979,1.28,1,1.21,1.04,1.28
Cc1ccc(/C(=C\CN2CCCC2)c2cccc(/C=C/C(=O)O)n2)cc1 [Acrivastine],1.08,0.966,1.03,0.976,0.729,1.02
CC1COc2c(N3CCN(C)CC3)c(F)cc3c(=O)c(C(=O)O)cn1c23 (configuration not stated) [Ofloxacin],1.01,0.65,0.81,0.702,0.545,1.25
Cc1cc(-c2ncc(CC(=O)Nc3ccc(-c4cnccn4)cn3)cc2C)ccn1,1.05,1.24,0.884,0.878,0.741,0.931
O=P(O)(O)C(O)(Cn1ccnc1)P(=O)(O)O [Zoledronic Acid],0.951,1.23,0.9,1.37,2.13,1.11

Structure (SMILES),Euclidean distance (786-O),Euclidean distance (A549),Euclidean distance (DU145),Euclidean distance (FB),Euclidean distance (HEPG2),Euclidean distance (OVCAR4)
O=C(/C=C/C#Cc1cccc(NS(=O)(=O)c2ccccc2)c1)NO [Oxamflatin],3.39,3.01,2.81,4.53,2.79,3.64
Cc1ccc(/C=C2/C(=O)C3(C)CCC2C3(C)C)cc1 (configuration not stated) [4-Methylbenzylidene camphor],1.01,1.2,0.926,0.895,0.613,1.22
CN(C)CCC[C@@]1(c2ccc(F)cc2)OCc2cc(C#N)ccc21 [Escitalopram Oxalate],1.58,1.12,1.67,0.918,0.791,1.43
CC(=O)Oc1cc(C(C)C)c(OCCN(C)C)cc1C [Moxisylyte hydrochloride],0.394,0.612,1.83,1.12,0.369,0.608
COc1cc(C(C)=O)ccc1OCCCN1CCC(c2noc3cc(F)ccc23)CC1 [Iloperidone],1.83,1.43,0.93,1.43,0.503,1.87
Nc1ccc(C(=O)O)c(O)c1 [Sodium 4-Aminosalicylate],1.34,2.62,1.27,2.47,1.02,1.43
C[n+]1ccccc1C=NO [Pralidoxime Iodide],1.45,0.771,0.975,0.641,0.434,0.907
O=C(CCc1ccc(O)cc1)c1c(O)cc(O)cc1O [Phloretin],0.62,0.656,1.06,1.13,1.23,0.792
CC(=O)OCC[N+](C)(C)C [Acetylcholine Chloride],1.02,0.848,1.22,1,0.549,1.13
N[C@@H](C(=O)N[C@@H]1C(=O)N2C(C(=O)O)=C(Cl)CS[C@H]12)c1ccccc1 [Cefaclor],1.19,0.817,0.688,0.8,0.709,1.53
C[S+](CC[C@H](N)C(=O)[O-])C[C@H]1O[C@@H](n2cnc3c(N)ncnc32)[C@H](O)[C@@H]1O (some centres not stated) [Ademetionine],0.708,1.02,0.772,0.885,0.304,0.658
COc1cc2ncnc(Nc3ccc(F)c(Cl)c3)c2cc1OCCCN1CCOCC1 [Gefitinib hydrochloride],1.01,1.23,1.18,0.779,0.482,1.31
NS(=O)(=O)c1cc(C(=O)O)c(NCc2ccco2)cc1Cl [Furosemide],1.62,0.823,1.83,1.25,0.788,0.747
CC[C@H](C)C(=O)O[C@H]1C[C@@H](C)C=C2C=C[C@H](C)[C@H](CC[C@@H]3C[C@@H](O)CC(=O)O3)[C@H]21 [Lovastatin],1.17,1.61,0.903,2,2.11,0.909
CC1(C)S[C@@H]2[C@H](NC(=O)[C@H](NC(=O)N3CCN(S(C)(=O)=O)C3=O)c3ccccc3)C(=O)N2[C@H]1C(=O)O [Mezlocillin Sodium],1.2,0.987,1.43,1.15,1.72,0.751
COc1ccc(CC2c3cc(OC)c(OC)cc3CC[N+]2(C)CCC(=O)OCCCCCOC(=O)CC[N+]2(C)CCc3cc(OC)c(OC)cc3C2Cc2ccc(OC)c(OC)c2)cc1OC (configuration not stated) [Atracurium Besylate],1.83,0.711,1.16,0.918,1.14,1.51
CC(C)(C)Cn1c(N)nc2ccc(-c3[nH]c(C(C)(C)C)nc3-c3ccc(F)cc3)nc21,4.34,2.69,2.57,3.56,4.51,3.76
CCCCCCCCc1ccc(CCC(N)(CO)CO)cc1 [Fingolimod],5.32,4,5.79,2.18,5.29,4.16
CCCN[C@H]1CCc2nc(N)sc2C1 [Pramipexole],1.54,0.915,1.04,0.837,0.869,1.19
CC(C)N1CCN(c2ccc(OCC3COC(Cn4cncn4)(c4ccc(Cl)cc4Cl)O3)cc2)CC1 (configuration not stated) [Terconazole],1.82,2.07,1.88,1.04,0.664,1.06
COc1cc2c(cc1OC)CC(=O)N(CCCN(C)C[C@H]1Cc3cc(OC)c(OC)cc31)CC2 [Ivabradine HCl],1.05,1.49,1.14,0.867,2.1,0.925
CC(=O)Nc1ccc(NC(=S)NC(=O)c2ccc(C(C)(C)C)cc2)cc1 [Tenovin-1],2.16,1.83,0.772,0.753,1.08,1.03
Cc1ccc(F)c(NC(=O)Nc2ccc(-c3cccc4[nH]nc(N)c34)cc2)c1 [Linifanib (ABT-869)],1.23,2.53,1.64,1.81,4.87,1.29
CN(C)CCC(c1ccccc1)c1ccccn1 (configuration not stated) [Pheniramine Maleate],0.54,1.02,0.777,0.632,0.694,1.34
C=C1C(=O)O[C@H]2[C@H]1CC/C(C)=C/CC[C@@]1(C)O[C@@H]21 [(-)-Parthenolide],3.29,1.26,3.27,2.7,1.55,1.16
